The values that follow come from PubChem BioAssay (NCATS).

A short description of assay [1]: Quantitative High-Throughput drug screen in 47 multiple myeloma cell lines against the NCATS MIPE library collection: LP1_DSMZ cell viability assay (AID 1918982). Further: nearly all actives have a fitted effect of over 35% in size. The gist of the method: (§1)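 Inhibition of viability over 48 h was scored by ATP content (CellTiter-Glo) in 500-cell wells. Zero and full viability were defined by media-only and DMSO-only wells.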
Assay [2] can be described thus: Quantitative High-Throughput drug screen in 47 multiple myeloma cell lines against the NCATS MIPE library collection: KMS28PE_JCRB cell viability assay (AID 1918983). Further: nearly all actives have a fitted effect of over 35% in size. In short, it runs like this: as §1
Assay [3] can be described thus: Quantitative High-Throughput drug screen in 47 multiple myeloma cell lines against the NCATS MIPE library collection: L363_DSMZ cell viability assay (AID 1918984). Further: nearly all actives have a fitted effect of over 40% in size. In short, it runs like this:
as §1

Assay [4] is described as follows: Quantitative High-Throughput drug screen in 47 multiple myeloma cell lines against the NCATS MIPE library collection: KMS34_JCRB cell viability assay (AID 1918985). Further: nearly all actives have a fitted effect of over 40% in size. The gist of the method: as §1
Assay [5] in a line: Quantitative High-Throughput drug screen in 47 multiple myeloma cell lines against the NCATS MIPE library collection: OCIMY7_PLB cell viability assay (AID 1918987). Further: nearly all actives have a fitted effect of over 65% in size. As to conditions: OCI-MY7 myeloma viability, CellTiter-Glo ATP, 48 h; viability (% of DMSO): at 45.8 µM (top of the series). The gist of the method:
as §1
In general terms: ATP-based viability assays read luminescence as a measure of living cells.

Assay [6] can be described thus: Quantitative High-Throughput drug screen in 47 multiple myeloma cell lines against the NCATS MIPE library collection: OCIMY5_PLB cell viability assay (AID 1918988). Further: nearly all actives have a fitted effect of over 65% in size. The gist of the method: as §1
A short description of assay [7]: Quantitative High-Throughput drug screen in 47 multiple myeloma cell lines against the NCATS MIPE library collection: OPM1_PLB cell viability assay (AID 1918989). Further: nearly all actives have a fitted effect of over 40% in size. The gist of the method:
as §1

Assay [8] in a line: Quantitative High-Throughput drug screen in 47 multiple myeloma cell lines against the NCATS MIPE library collection: U266_ATCC cell viability assay (AID 1919864). Further: nearly all actives have a fitted effect of over 35% in size. In short, it runs like this:
as §1

Assay [9] can be described thus: Quantitative High-Throughput drug screen in 47 multiple myeloma cell lines against the NCATS MIPE library collection: XG6_PLB cell viability assay (AID 1919865). Further: nearly all actives have a fitted effect of over 40% in size. The gist of the method:
as §1

The nature of assay [10]: Quantitative High-Throughput drug screen in 47 multiple myeloma cell lines against the NCATS MIPE library collection: SKMM1_PLB cell viability assay (AID 1919863). Further: nearly all actives have a fitted effect of over 35% in size. As to conditions: SKMM1 myeloma viability, CellTiter-Glo ATP, 48 h; viability: active compounds read low. The gist of the method:
as §1

Molecules are shown by their SMILES. Results filed as inconclusive are left out. Values without a mark were called inactive. Calls of active or inactive are those of the source. The call rests on the fitted dose curve; in most records, active means well fitted cell-killing curve with a large enough effect; inconclusive means small, poorly fitted or top-dose-only effect, or effect the other way; inactive means no such curve, though single readings can be large or run the other way.
Potency means the concentration at half of the fitted maximal effect.

Take `Oc1ccc(-c2ccc(-c3cc(Nc4cccc(CNC5CC5)c4)n[nH]3)cc2)c(O)c1`: the Potency is 2640 nM (active) in assay [1]; 5260 nM (active) in assay [2]; 148 nM (active) in assay [3]; 4180 nM (active) in assay [4]; 4690 nM (active) in [5]; 1480 nM (active) in assay [6]. Moreover, the Potency is 1050 nM (active) in [7], 5260 nM (active) in [8] and 418 nM (active) in [9].
For the molecule `COc1cccc2c1C(=O)c1c(O)c3c(c(O)c1C2=O)C[C@@](O)(C(=O)CO)C[C@@H]3O[C@H]1C[C@H](N)[C@@H](O)[C@H](C)O1`, the Potency in assay [1] was 1870 nM (active); in [2], 526 nM (active); in assay [3], 1870 nM (active); in assay [4], 743 nM (active); in assay [5], 2090 nM (active); in assay [6], 526 nM (active). Further, the Potency in assay [7] is 743 nM (active); in assay [10] it was 935 nM (active); in [8], 1320 nM (active); in assay [9] it was 148 nM (active).
Turning to `COC[C@H](NC(=O)c1cnc(C)s1)C(=O)N[C@@H](COC)C(=O)N[C@@H](Cc1ccccc1)C(=O)[C@@]1(C)CO1`, the Potency in [1] was 148 nM (active); in assay [2], 66.2 nM (active); in [3] it was 37.2 nM (active); in assay [4], 74.3 nM (active); in [5], 52.6 nM (active); in assay [6], 37.2 nM (active). Further, the Potency in [7] was 118 nM (active); in assay [10], 372 nM (active); in assay [8], 74.3 nM (active); in [9], 59 nM (active).
On to `CCC(C(=O)O)C1CCC(C)C(C(C)C(O)C(C)C(=O)C(CC)C2OC3(C=CC(O)[C@@]4(CC[C@](C)(C5CC[C@@](O)(CC)C(C)O5)O4)O3)C(C)CC2C)O1` (stereo partly specified), for which the Potency in assay [1] is 4690 nM (active); in [2] it was 16600 nM (active); in [3], 833 nM (active); in assay [4], 6620 nM (active); in assay [5], 2960 nM (active); in assay [6] it was 372 nM (active). Besides, the Potency in assay [7] was 1320 nM (active); in [10], 2640 nM (active); in assay [8], 5260 nM (active); in [9], 3320 nM (active).
On to `CCc1ccc(C(=O)Nc2cc(CN3CCN(C)CC3)cc(C(F)(F)F)c2)cc1C#Cc1cnc2ccnn2c1`, for which the Potency in assay [1] was 16600 nM (active); in assay [2] it was 16600 nM (active); in [3] it was 6620 nM (active); in [4] it was 10500 nM (active); in [5], 1870 nM (active); in assay [6], 1870 nM (active). The Potency in assay [7] was 7430 nM (active); in [10], 16600 nM (active); in assay [8], 18700 nM (active); in assay [9] it was 4180 nM (active).
Turning to `COc1cc2c(cc1OC)[C@@H]1C(=O)c3ccc4c(c3O[C@@H]1CO2)C=CC(C)(C)O4`, the Potency is 29.6 nM (active) in assay [1]; 418 nM (active) in assay [2]; 26.4 nM (active) in assay [3]; 23500 nM (active) in [4]; 418 nM (active) in [5]; 148 nM (active) in assay [6]. Also, the values for the Potency in [7] and in assay [10] were 10500 nM (active) and 13200 nM (active), respectively.
In the case of `C=CC(=O)N1CCc2ccc(-n3c(=O)ccc4cnc5ccc(-c6cnn(C)c6)cc5c43)cc21`, the Potency is 1480 nM (active) in [1]; 4690 nM (active) in assay [2]; 833 nM (active) in [3]; 935 nM (active) in assay [4]; 833 nM (active) in [5]; 3320 nM (active) in assay [6]. Besides, the Potency is 833 nM (active) in assay [7], 1320 nM (active) in [10], 3320 nM (active) in assay [8] and 2960 nM (active) in assay [9].
Consider `CC(C)(O)Cn1c(NC(=O)c2ccc(-c3cn[nH]c3)s2)nc2cc(CN3CCOCC3)ccc21`, for which the Potency in assay [1] was 1870 nM (active); in [2], 1480 nM (active); in assay [3], 662 nM (active); in assay [4], 1320 nM (active); in [5] it was 332 nM (active); in assay [6], 1320 nM (active). Besides, the Potency in assay [7] is 743 nM (active); in assay [10], 2960 nM (active); in assay [8], 1180 nM (active).
For `CC(=O)ON=C1C(c2c(O)[nH]c3cc(Br)ccc23)=Nc2ccccc21`, the Potency in assay [1] is 11800 nM (active); in [2], 20900 nM (active); in assay [3], 3720 nM (active); in assay [4], 4690 nM (active); in assay [5], 1480 nM (active); in assay [6], 9350 nM (active). Also, the Potency is 3720 nM (active) in [7] and 14800 nM (active) in [8].
By viability is commonly meant a read-out of living cells in per cent, often relative to untreated cells. On to `CC(=O)O[C@@]12CO[C@H]1C[C@H](O)[C@@]1(C)C(=O)[C@H](O)C3=C(C)[C@@H](OC(=O)C(O)[C@@H](NC(=O)OC(C)(C)C)c4ccccc4)C[C@@](O)([C@@H](OC(=O)c4ccccc4)[C@@H]21)C3(C)C` (stereo partly specified), for which the Potency entry in assay [1], in [2], in [3], in assay [4], in [5] and in assay [6] was “inactive” throughout. Further, the Potency entry in assay [7] and in assay [9] was “inactive” each time. Also, the viability in [10] is 60%.
As to `COc1ccc(S(=O)(=O)Nc2cccnc2Nc2ccc(O)cc2)cc1`, the Potency was 148 nM (active) in assay [1]; 105 nM (active) in [2]; 46.9 nM (active) in assay [4]; 37.2 nM (active) in assay [5]; 37.2 nM (active) in assay [6]; 235 nM (active) in assay [7]. Besides, the values for the Potency in assay [10] and in assay [8] were 37.2 nM (active) and 1050 nM (active), respectively. Besides, the Potency result in [3] was “inactive”.
Consider `CC(C)C[C@H](NC(=O)[C@@H](NC(=O)c1cccc(-c2ccccc2)n1)[C@@H](C)O)B(O)O`, for which the Potency in assay [1] was 29.6 nM (active); in assay [2] it was 23.5 nM (active); in assay [3], 26.4 nM (active); in assay [4] it was 20.9 nM (active); in [5], 14.8 nM (active); in [6] it was 13.2 nM (active). In addition, the Potency in assay [7] is 13.2 nM (active); in assay [10] it was 74.3 nM (active); in assay [8], 14.8 nM (active); in assay [9], 13.2 nM (active).
In the case of `COc1ccc(C=Cc2cc(OC)c(OC)c(OC)c2)cc1NC(=O)[C@H](N)CO`, the Potency in assay [1] is 1.7 nM (active); in assay [2], 9.3 nM (active); in assay [3] it was 9.3 nM (active); in assay [4], 4.2 nM (active); in assay [5], 1 nM (active); in [6], 2.6 nM (active). Moreover, the values for the Potency in assay [7] and in assay [8] were 1 nM (active) and 13.2 nM (active), respectively. Also, the Potency entry in assay [9] was “inactive”.
